# Assay results: PubChem BioAssay
# The source made the active and inactive calls.
# Columns and labels:
# [1] = system: Human papillomavirus type 1a protein E7 (residues 44-93); assay: small molecules binding HPV E7 44-93 – biochemical, small-molecule microarray, residues 44-93, 635 nm fluorescence, primary screen (AID 1108); conditions: fluorescence 635 nm, higher = more signal;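 note: E7 fragment applied at 1 µg/mL in TBST for 1 h at 4 C; score combines spot fluorescence with its signal to noise ratio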
# [2] = hepatitis C replication reporter changes, two-sided – Huh7 cells, luciferase reporter, HCV replication inhibitor project, primary screen (AID 1109); conditions: Huh7 HCV replicon luciferase reporter, 48 h; higher = more signal;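 note: huh7 hepatoma cells harbouring a luciferase neomycin HCV replicon reporter; luciferase luminescence as measure of HCV replicon replication; test concentration not given here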
# [3] = biological target: Left-right determination factor 2 (Homo sapiens) (UniProt O00292); assay: small molecules binding LEFTY2 protein – biochemical, small-molecule microarray, 635 nm fluorescence scan, primary screen (AID 1110); conditions: higher = more signal
# [4] = biological target: Calmodulin-1 (Homo sapiens) (UniProt P0DP23); assay: small molecules binding calmodulin-1 with EGTA – biochemical, small-molecule microarray, Cy5-labelled CALM1, profiling panel (AID 1111); conditions: Cy5-CALM1 binding fluorescence, higher = more signal;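 note: labelled calmodulin applied in Tris saline Tween buffer holding calcium plus EGTA and DTT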
# [5] = biological target: Calmodulin-1 (Homo sapiens) (UniProt P0DP23); assay: small molecules binding Ca-loaded calmodulin-1 – biochemical, small-molecule microarray, Cy5-labelled CALM1, plus calcium, artefact control for SMM control-protein annotation, profiling panel (AID 1112); conditions: Cy5-CALM1 binding fluorescence, higher = more signal;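 note: score merges spot fluorescence with signal to noise from triplicate slides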
# [6] = probe aWnt5a binding to arrayed compounds – biochemical, biotinylated probe, 635/667 nm fluorescence, primary screen (AID 1113); conditions: small-molecule microarray, higher = more signal;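 note: score merges 667 nm fluorescence intensity with signal-to-noise per printed feature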
# [7] = probe aShh binding to arrayed compounds – biochemical, biotinylated probe, 635/667 nm fluorescence, primary screen (AID 1114); conditions: small-molecule microarray, higher = more signal;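 note: probe is biotin-labelled aShh protein from a stem cell growth factor screen; measures binding of labelled protein to compounds printed on the slide; score merges feature fluorescence at 667 nm with signal-to-noise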
# [8] = probe aNog binding to arrayed compounds – biochemical, biotinylated probe, 635/667 nm fluorescence, primary screen (AID 1115); conditions: small-molecule microarray, higher = more signal;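 note: probe is biotinylated aNog protein used at 0.15 µg/mL for 1 h at 4 C; z-score combines 667 nm fluorescence of each spot with its signal to noise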
# [9] = biological target: Torsin-1A-interacting protein 1 (Homo sapiens) (UniProt Q5JTV8); assay: compound microarray binding of lysate hLAP1 – cell lysate, small-molecule microarray, COS7 lysate, 635/667 nm fluorescence, primary screen (AID 1116); conditions: 635 nm fluorescence, higher = more signal
# [10] = biological target: Alpha-bungarotoxin (Bungarus multicinctus) (UniProt P60615); assay: compounds binding labelled alpha-BTX control protein – biochemical, small-molecule microarray, Alexa647 label, 635/667 nm fluorescence, artefact control for SMM control protein annotation, profiling panel (AID 1117); conditions: alpha-BTX-A647 binding fluorescence, higher = more signal
# Albumin (Bos taurus) = Albumin (Bos taurus) (UniProt P02769); assay: compounds binding labelled BSA control protein – biochemical, small-molecule microarray, Alexa647 label, 635/667 nm fluorescence, artefact control for SMM control protein annotation, profiling panel (AID 1118); conditions: BSA-A647 binding, fluorescence 635 nm, higher = more signal;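 note: score merges 667 nm emission intensity and signal-to-noise per printed compound spot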
# [11] = probe aXIP binding to arrayed compounds – biochemical, NeuroSMM set, 635/667 nm fluorescence, primary screen (AID 1119); conditions: small-molecule microarray, higher = more signal, called active from +8 up or from −8 down;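 note: probe is the protein aXip251-270 applied at 1 µg/mL to compound-printed slides; binding of probe to printed compounds measured as 667 nm fluorescence plus signal to noise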
# [12] = probe aNOTCH3 binding on compound microarray – biochemical, small-molecule microarray, 635/667 nm fluorescence, primary screen (AID 1120); conditions: higher = more signal;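 note: probe is a biotin-tagged antibody raised against NOTCH3 rather than NOTCH3 protein; score merges spot fluorescence near 667 nm with spot signal to noise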
# [13] = probe aNOTCH2 binding on compound microarray – biochemical, small-molecule microarray, 635/667 nm fluorescence, primary screen (AID 1121); conditions: higher = more signal;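 note: score merges feature fluorescence read at 667 nm with its signal to noise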
# [14] = biological target: Carbonic anhydrase 2 (Homo sapiens) (UniProt P00918); assay: compounds binding carbonic anhydrase 2 – biochemical, small-molecule microarray, Alexa647-labelled CAII, profiling panel (AID 1122); conditions: CAII-A647 binding fluorescence, higher = more signal
# [15] = COS7 lysate on small-molecule microarray, probe aHis, 635 nm (AID 1123); conditions: COS7 cell lysate, fluorescence, higher = more signal;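 note: z-score combines 667nm fluorescence intensity with signal-to-noise per printed compound spot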
# [16] = probe aLAP1 signal on lysate-treated microarray – cell lysate, small-molecule microarray, COS7 lysate, primary screen (AID 1124); conditions: probe aLAP1, fluorescence, higher = more signal;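 note: lysate comes from COS7 cells expressing LAP1 and is applied at 0.3 µg/mL; score merges spot fluorescence near 667 nm with signal-to-noise over triplicate slides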
# Sam68 (KHDRBS1) = assay: compounds binding KHDRBS1 protein – biochemical, small-molecule microarray, 635 nm fluorescence, primary screen (AID 1125); conditions: higher = more signal;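 note: score merges 667 nm channel intensity with signal to noise over triplicate slides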
# [17] = system: Chordin-like protein 2 (CHRDL2); assay: compounds binding chordin-like 2 – biochemical, small-molecule microarray, 635 nm fluorescence, primary screen (AID 1126); conditions: fluorescence 635 nm, higher = more signal;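 note: printed compound slides probed with Chrdl2 protein at 4 µg/mL for 1 h at 4 C; score merges 667 nm emission intensity with signal to noise over three replicate slides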
# [18] = biological target: Concanavalin-A (Canavalia ensiformis) (UniProt P02866); assay: compounds binding concanavalin A lectin – biochemical, small-molecule microarray, Alexa647 label, 635 nm, artefact control for SMM control protein annotation, primary screen (AID 1127); conditions: ConA-A647 binding fluorescence, higher = more signal;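 note: z combines 667 nm emission intensity with signal-to-noise across three replicate slides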
# Concanavalin-A (Canavalia ensiformis), sequence (P02866 whole entry, looked up): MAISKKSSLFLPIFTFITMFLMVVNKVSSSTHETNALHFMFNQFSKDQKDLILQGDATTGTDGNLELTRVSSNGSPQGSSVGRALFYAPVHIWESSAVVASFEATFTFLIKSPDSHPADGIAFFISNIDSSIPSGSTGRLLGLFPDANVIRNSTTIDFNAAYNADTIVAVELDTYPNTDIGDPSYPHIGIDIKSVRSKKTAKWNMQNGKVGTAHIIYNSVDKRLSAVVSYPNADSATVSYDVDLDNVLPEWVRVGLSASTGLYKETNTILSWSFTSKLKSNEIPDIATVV
# Torsin-1A-interacting protein 1 (Homo sapiens), sequence (Q5JTV8 whole entry, looked up): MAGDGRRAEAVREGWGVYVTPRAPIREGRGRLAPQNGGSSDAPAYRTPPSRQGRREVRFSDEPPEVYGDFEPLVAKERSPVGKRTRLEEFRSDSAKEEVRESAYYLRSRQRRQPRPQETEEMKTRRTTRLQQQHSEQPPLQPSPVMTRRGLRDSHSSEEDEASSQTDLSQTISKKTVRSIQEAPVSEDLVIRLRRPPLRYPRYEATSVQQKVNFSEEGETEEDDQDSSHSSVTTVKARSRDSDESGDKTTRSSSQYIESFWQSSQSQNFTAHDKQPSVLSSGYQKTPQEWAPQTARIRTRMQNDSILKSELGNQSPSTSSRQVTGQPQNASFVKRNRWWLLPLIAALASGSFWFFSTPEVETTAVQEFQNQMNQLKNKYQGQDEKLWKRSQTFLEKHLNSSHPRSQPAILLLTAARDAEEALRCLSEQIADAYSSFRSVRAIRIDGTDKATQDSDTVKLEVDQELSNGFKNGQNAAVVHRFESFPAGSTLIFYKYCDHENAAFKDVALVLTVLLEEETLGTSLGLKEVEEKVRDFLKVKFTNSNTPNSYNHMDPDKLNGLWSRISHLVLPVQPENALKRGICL
# Albumin (Bos taurus), sequence (P02769 whole entry, looked up): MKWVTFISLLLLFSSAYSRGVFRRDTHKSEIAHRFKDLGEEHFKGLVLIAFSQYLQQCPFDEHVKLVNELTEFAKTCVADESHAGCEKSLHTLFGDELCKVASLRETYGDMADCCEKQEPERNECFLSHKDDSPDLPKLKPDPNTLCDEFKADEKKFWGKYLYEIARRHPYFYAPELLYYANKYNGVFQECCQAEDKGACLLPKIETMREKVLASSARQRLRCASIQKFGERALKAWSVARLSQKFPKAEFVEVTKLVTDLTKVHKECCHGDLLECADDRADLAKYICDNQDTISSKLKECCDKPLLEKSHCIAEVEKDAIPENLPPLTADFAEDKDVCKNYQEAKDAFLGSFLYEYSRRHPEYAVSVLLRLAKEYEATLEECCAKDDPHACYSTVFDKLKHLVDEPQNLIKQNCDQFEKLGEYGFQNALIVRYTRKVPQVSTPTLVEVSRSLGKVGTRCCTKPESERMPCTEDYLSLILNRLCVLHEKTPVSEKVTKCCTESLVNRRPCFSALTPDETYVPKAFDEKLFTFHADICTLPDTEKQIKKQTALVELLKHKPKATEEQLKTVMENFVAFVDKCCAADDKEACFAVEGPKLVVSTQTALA
# Left-right determination factor 2 (Homo sapiens), sequence (O00292 whole entry, looked up): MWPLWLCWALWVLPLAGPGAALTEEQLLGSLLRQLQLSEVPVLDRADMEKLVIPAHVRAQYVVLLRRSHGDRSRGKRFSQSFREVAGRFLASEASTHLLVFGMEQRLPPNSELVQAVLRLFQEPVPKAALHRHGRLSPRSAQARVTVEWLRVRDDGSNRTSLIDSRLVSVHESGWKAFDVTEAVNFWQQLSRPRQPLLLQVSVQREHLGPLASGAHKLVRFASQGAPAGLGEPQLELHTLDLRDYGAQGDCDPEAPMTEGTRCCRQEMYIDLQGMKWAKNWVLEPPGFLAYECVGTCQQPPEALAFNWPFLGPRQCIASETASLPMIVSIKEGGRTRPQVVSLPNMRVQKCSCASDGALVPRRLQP
# Alpha-bungarotoxin (Bungarus multicinctus), sequence (P60615 whole entry, looked up): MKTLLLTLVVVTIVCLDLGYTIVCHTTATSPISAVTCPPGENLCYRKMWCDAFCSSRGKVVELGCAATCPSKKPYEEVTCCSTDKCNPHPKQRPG
Compound,composite z-score [1],z-score [2],composite z-score [3],composite z-score [4],composite z-score [5],composite z-score [6],composite z-score [7],composite z-score [8],composite z-score [9],composite z-score [10],composite z-score (Albumin (Bos taurus)),composite Z-score [11],composite z-score [12],composite z-score [13],composite z-score [14],composite z-score [15],composite z-score [16],composite z-score (Sam68 (KHDRBS1)),composite z-score [17],composite z-score [18]
CCCCCCC#C[Si](O[C@H](c1ccccc1)c1cn(Cc2cccc(Cl)c2)nn1)(C(C)C)C(C)C,0.564,-0.775,0.198,-0.0008,-0.159,-0.124,-0.0035,-0.118,0.343,-0.0766,0.31,0.242 (inactive),-0.0647,-0.104,0.205,0.186,-0.124,0.581,0.141,0.57
COc1ccc([Si](C)(C)[C@@H]2[C@@H](CCO)O[C@]3(C(=O)N(Cc4ccccc4)c4ccc(N5CCCCC5=O)cc43)[C@H]2C)cc1,1.4,-5.21,0.489,0.972,0.0653,-0.122,-0.2,-0.352,0.678,1.08,0.375,-0.364 (inactive),0.924,-0.108,0.08,0.72,0.0284,1.31,0.212,1.12
COC(=O)[C@@]1(Cc2ccc(F)cc2)[C@H]2c3cc(C(=O)N(C)C)n(CCSCCO)c3C[C@H]2CN1C(=O)c1ccccc1,0.0689,-0.663,-0.293,2.32,0.559,-0.0977,0.123,1.6,0.51,0.224,1.04,0.116 (inactive),0.0179,-0.0568,0.726,2.15,0.96,0.584,0.191,-0.103
CC(C)c1ccc(NN2C(C(O)c3cccs3)C=CC3C(=O)N(c4ccccc4)C(=O)C32)cc1 (stereo not given),1.4,-0.531,-0.0393,2.29,0.795,0.0364,-0.304,0.113,0.789,1.01,0.772,0.302 (inactive),0.319,-0.136,0.76,2.06,0.665,1.31,-0.127,1.13
COCCOC(=O)N1C(=O)[C@@]2(c3cc(C#CCNC(N)=O)ccc31)[C@H](c1ccc(OCCO)cc1)N1[C@H](c3ccccc3)[C@H](c3ccccc3)OC(=O)[C@H]1[C@@H]2C(=O)N1CCN(c2ncccn2)CC1,1.23,-0.0743,0.93,0.515,0.53,0.0657,-0.138,-0.0724,0.895,0.505,0.358,0.764 (inactive),0.31,0.09,0.2,0.887,0.558,1.29,0.908,1.11
COCCOC(=O)N1C(=O)[C@@]2(c3cc(C#CCC(C(=O)OC)C(=O)OC)ccc31)[C@H](c1ccc(OCCO)cc1)N1[C@H](c3ccccc3)[C@H](c3ccccc3)OC(=O)[C@H]1[C@@H]2C(N)=O,1.35,-1.12,0.535,1.61,0.193,-0.0718,0.0639,0.129,-0.189,0.992,0.84,0.674 (inactive),-0.0077,0.0264,0.57,2.82,1.02,1.29,0.474,1.15
C=C(C)[C@@H]1CC=C(C(O)C2C=CC3C(=O)N(C4CCCCC4)C(=O)C3N2Nc2ccc(OC)cc2)CC1 (stereo not given in full),1.39,-1.19,0.3,1.5,0.417,-0.0738,-0.1,-0.368,0.477,1.3,0.902,0.494 (inactive),0.323,-0.141,0.59,2.54,0.273,1.29,0.0811,1.09
COc1ccccc1CN1C(=O)c2ccccc2[C@@H](C(=O)NCC(C)C)[C@@H]1c1ccc(CO)cc1,1.05,-0.541,0.13,0.139,-0.0968,-0.196,-0.776,-0.0069,0.741,-0.544,-0.325,0.0829 (inactive),-0.236,-0.0226,0.623,0.368,0.537,-0.134,0.0987,0.358
Cc1ccc(N2C(=O)c3ccccc3[C@](C)(C(=O)NC(C)C)[C@@H]2c2ccc(CO)cc2)nc1,-1.24,-0.406,-3.6,-1.12,-0.862,-0.219,-0.49,-0.441,0.177,0.24,-0.546,-1.02 (inactive),-0.571,-0.183,0.706,1.64,-0.699,-1.55,-1.13,-1.73
COCCCNC(=O)[C@@]1(C)c2ccccc2C(=O)N(c2ccc(C)cn2)[C@H]1c1ccc(CO)cc1,-0.588,-0.0063,-0.877,-0.949,-1.12,-0.172,0.283,-0.911,1.69,-1.65,0.537,-0.333 (inactive),-0.463,-0.135,0.789,-0.317,0.406,-0.225,-0.889,-0.731
CN(C)CCCNC(=O)[C@@]1(Cc2ccccc2I)c2ccccc2C(=O)N(Cc2ccccc2Cl)[C@H]1c1ccc(CO)cc1,-0.93,-3.47,-1.3,1.48,0.775,0.157,-0.12,-0.784,0.461,1.27,0.827,-0.175 (inactive),0.175,0.2,0.522,1.44,0.507,-0.035,-1.09,1.09
